Data from PubChem BioAssay (EPA / NIEHS).
The source made the active and inactive calls. The calls were made as follows: active = hit-call score of the fitted dose curve at least 0.9, where 1 is the maximum; inactive = score below 0.9.

Key:
Conditions in all cases: mRNA level, 48 h; actives raise or lower the signal
[1] = read-out: DNA damage-inducible transcript 3 (DDIT3), DDIT3 (gene 1649); assay: LTEA_HepaRG_DDIT3: Life Technologies and Expression Analysis (LTEA) Assay for DNA damage-inducible transcript 3 (DDIT3) using HepaRG (AID 2283488)
Method in brief: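 Cells are human HepaRG liver cells treated for 48 h with eight half-log concentrations up to 100 uM in 0.5% DMSO. Transcript levels come from qRT-PCR normalized to three housekeeping genes, with activity fitted in both directions relative to vehicle.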

[2] = read-out: Pro-epidermal growth factor (Homo sapiens) (UniProt P01133); assay: LTEA_HepaRG_EGF: Life Technologies and Expression Analysis (LTEA) Assay for Epidermal growth factor (EGF) using HepaRG (AID 2283489)
Method in brief: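 Concentration-response mRNA assay: HepaRG cells dosed 48 h (max 100 uM, 0.5% DMSO), EGF measured by qRT-PCR and normalized to ACTB/GAPDH/POLR2A.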

[3] = read-out: Early growth response protein 1 (EGR1) transcription factor, EGR1 (gene 1958); assay: LTEA_HepaRG_EGR1: Life Technologies and Expression Analysis (LTEA) Assay for Early growth response protein 1 (EGR1) transcription factor using HepaRG (AID 2283490)
Method in brief: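 EGR1 expression change in human HepaRG after 48 h chemical exposure, assessed by housekeeping-normalized qRT-PCR; concentration-response up to 100 uM, fitted in both directions against DMSO controls.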

[4] = read-out: Ezrin (EZR), EZR (gene 7430); assay: LTEA_HepaRG_EZR: Life Technologies and Expression Analysis (LTEA) Assay for Ezrin (EZR) using HepaRG (AID 2283491)
Method in brief: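 HepaRG, 48 h chemical exposure, 8-pt half-log series from 100 uM, 0.5% DMSO vehicle, duplicates. Read-out: EZR mRNA by TaqMan qRT-PCR (Fluidigm array), housekeeping-normalized; bidirectional curve fit vs DMSO baseline.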

[5] = read-out: Cytochrome P450 3A7 (Homo sapiens) (UniProt P24462); assay: LTEA_HepaRG_CYP3A7: Life Technologies and Expression Analysis (LTEA) Assay for CYP3A7 using HepaRG (AID 2283492)
Method in brief: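 qRT-PCR of CYP3A7 in HepaRG lysates after 48 h treatment; concentration-response (8 points, max 100 uM) analysed bidirectionally relative to 0.5% DMSO controls.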

[6] = read-out: Fatty Acid-Binding Protein 1 (FABP1), FABP1 (gene 2168); assay: LTEA_HepaRG_FABP1: Life Technologies and Expression Analysis (LTEA) Assay for Fatty Acid-Binding Protein 1 (FABP1) using HepaRG (AID 2283494)
Method in brief: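 Values reflect bidirectional concentration-response fitting of FABP1 mRNA change against 0.5% DMSO controls. Human HepaRG cultures received eight half-log doses (top 100 uM) for 48 h; expression quantified by TaqMan qRT-PCR with housekeeping-gene normalization.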

[7] = read-out: Cytochrome P450 4A22 (Homo sapiens) (UniProt Q5TCH4); assay: LTEA_HepaRG_CYP4A22: Life Technologies and Expression Analysis (LTEA) Assay for Cytochrome P450 4A22 (CYP4A22) using HepaRG (AID 2283495)
Method in brief: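 Concentration-response (8 points, max 100 uM, 0.5% DMSO) in human HepaRG liver cells after 48 h exposure. CYP4A22 mRNA by TaqMan qRT-PCR with housekeeping-gene normalization.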

[8] = read-out: Cytochrome P450 7A1 (Homo sapiens) (UniProt P22680); assay: LTEA_HepaRG_CYP7A1: Life Technologies and Expression Analysis (LTEA) Assay for Cytochrome P450 7A1 (CYP7A1) using HepaRG (AID 2283496)
Method in brief: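 HepaRG, 48 h exposure, 8-pt half-log series from 100 uM, 0.5% DMSO vehicle, duplicates. Readout: TaqMan qRT-PCR mRNA vs three housekeeping genes; bidirectional curve fit against DMSO baseline.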

[9] = read-out: Glutathione S-Transferase (GSTA2), GSTA2 (gene 2939); assay: LTEA_HepaRG_GSTA2: Life Technologies and Expression Analysis (LTEA) Assay for Glutathione S-Transferase (GSTA2) using HepaRG (AID 2283497)
Method in brief: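 Oxidative-stress marker GSTA2 is quantified by TaqMan qRT-PCR in HepaRG cultures treated 48 h across an eight-point range to 100 uM. Expression is normalized to endogenous controls and compared with 0.5% DMSO vehicle.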

[10] = read-out: Glutamate-cysteine ligase catalytic (GCLC), GCLC (gene 2729); assay: LTEA_HepaRG_GCLC: Life Technologies and Expression Analysis (LTEA) Assay for Glutamate-cysteine ligase catalytic (GCLC) using HepaRG (AID 2283498)
Method in brief: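 Oxidative-stress marker GCLC is measured as mRNA change in human HepaRG liver cells after 48 h chemical treatment in 0.5% DMSO, eight concentrations from 100 uM. Activity is fitted bidirectionally against vehicle.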

[11] = read-out: growth arrest and DNA damage 45 (GADD45G), GADD45G (gene 10912); assay: LTEA_HepaRG_GADD45G: Life Technologies and Expression Analysis (LTEA) Assay for growth arrest and DNA damage 45 (GADD45G) using HepaRG (AID 2283499)
Method in brief: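 Concentration-response in HepaRG: 48 h dosing, 0.5% DMSO, highest level 100 uM. GADD45G expression by qRT-PCR, normalised to endogenous controls; bidirectional fit to DMSO.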

[12] = read-out: Glutamate-cysteine ligase regulatory (GCLM), GCLM (gene 2730); assay: LTEA_HepaRG_GCLM: Life Technologies and Expression Analysis (LTEA) Assay for Glutamate-cysteine ligase regulatory (GCLM) using HepaRG (AID 2283500)
Method in brief: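 Endpoint is GCLM transcript level by qRT-PCR, normalized to three housekeeping genes, after 48 h chemical exposure of human HepaRG cells (0.5% DMSO vehicle, top 100 uM, half-log dilutions). Fitting was bidirectional relative to DMSO.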

[13] = read-out: Glutathione S-transferase M3 (GSTM3), GSTM3 (gene 2947); assay: LTEA_HepaRG_GSTM3: Life Technologies and Expression Analysis (LTEA) Assay for Glutathione S-transferase M3 (GSTM3) using HepaRG (AID 2283501)
Method in brief: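 Expression of GSTM3 is determined by qRT-PCR in human liver HepaRG cells treated 48 h with an 8-point half-log range from 100 uM in 0.5% DMSO.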

[14] = read-out: Heat shock 70 kDa protein 1 (HSPA1A), gene 3303; assay: LTEA_HepaRG_HSPA1A: Life Technologies and Expression Analysis (LTEA) Assay for Heat shock 70 kDa protein 1 (HSPA1A) using HepaRG (AID 2283502)
Method in brief: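 Cells were plated and cultured for 48 h, then switched to serum-free induction medium. Chemicals were added at eight half-log concentrations up to 100 uM for 48 h. RNA was then isolated and HSPA1A measured by qRT-PCR with bidirectional curve fitting against DMSO.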

[15] = read-out: Hypoxia-inducible factor 1-alpha (Homo sapiens) (UniProt Q16665); assay: LTEA_HepaRG_HIF1A: Life Technologies and Expression Analysis (LTEA) Assay for Hypoxia-inducible factor 1 (HIF1A) Trancription factor using HepaRG (AID 2283503)
Method in brief: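 HIF1A transcript level read by qRT-PCR (ACTB, GAPDH, POLR2A normalization) after 48 h chemical exposure of HepaRG cultures. Eight half-log concentrations, top 100 uM, 0.5% DMSO vehicle, duplicates; bidirectional curve fit against DMSO baseline.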

[16] = read-out: 3-Hydroxy-3-Methylglutaryl-CoA Synthase 2 (HMGCS2), HMGCS2 (gene 3158); assay: LTEA_HepaRG_HMGCS2: Life Technologies and Expression Analysis (LTEA) Assay for 3-Hydroxy-3-Methylglutaryl-CoA Synthase 2 (HMGCS2) using HepaRG (AID 2283504)
Method in brief: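 This steatosis marker was read as HMGCS2 mRNA change in HepaRG cells treated 48 h with up to 100 uM chemical. Normalisation used housekeeping genes; activity in either direction was fitted relative to 0.5% DMSO vehicle.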

[17] = read-out: HGF (gene 3082); assay: LTEA_HepaRG_HGF: Life Technologies and Expression Analysis (LTEA) Assay for Hepatocyte Growth Facto (HGF) using HepaRG (AID 2283505)
Method in brief: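 Using HepaRG monolayers kept in 0.5% DMSO, chemicals were tested in duplicate over eight half-log concentrations from 100 uM for 48 h. Endpoint: HGF mRNA change relative to DMSO, normalized to ACTB/GAPDH/POLR2A.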

[18] = read-out: Insulin Like Growth Factor 1 (IGF1), IGF1 (gene 3479); assay: LTEA_HepaRG_IGF1: Life Technologies and Expression Analysis (LTEA) Assay for Insulin Like Growth Factor 1 (IGF1) using HepaRG (AID 2283506)
Method in brief: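 Cells are thawed, plated and cultured 48 h, then exposed in duplicate to chemical (highest 100 uM, half-log steps, 0.5% DMSO) for another 48 h. Total RNA is analysed by Fluidigm qRT-PCR for IGF1 expression relative to vehicle.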

[19] = read-out: Intercellular Adhesion Molecule 1 (ICAM1), ICAM1 (gene 3383); assay: LTEA_HepaRG_ICAM1: Life Technologies and Expression Analysis (LTEA) Assay for Intercellular Adhesion Molecule 1 (ICAM1) using HepaRG (AID 2283507)
Method in brief: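 Using the human liver line HepaRG, compounds are tested in duplicate over 48 h at concentrations up to 100 uM. Expression is determined by TaqMan qRT-PCR, normalized to endogenous controls, and analysed relative to 0.5% DMSO vehicle.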

[20] = read-out: CYP3A5 (gene 1577); assay: LTEA_HepaRG_CYP3A5: Life Technologies and Expression Analysis (LTEA) Assay for CYP3A5 using HepaRG (AID 2283493)
Method in brief: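 Human HepaRG hepatic cells receive 48 h chemical treatment at eight concentrations (half-log steps from 100 uM) in 0.5% DMSO. Expression of CYP3A5 is quantified by Fluidigm qRT-PCR and normalized to three reference genes.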

Measured: AC50

Cytochrome P450 3A7 (Homo sapiens), sequence (P24462 whole entry, looked up): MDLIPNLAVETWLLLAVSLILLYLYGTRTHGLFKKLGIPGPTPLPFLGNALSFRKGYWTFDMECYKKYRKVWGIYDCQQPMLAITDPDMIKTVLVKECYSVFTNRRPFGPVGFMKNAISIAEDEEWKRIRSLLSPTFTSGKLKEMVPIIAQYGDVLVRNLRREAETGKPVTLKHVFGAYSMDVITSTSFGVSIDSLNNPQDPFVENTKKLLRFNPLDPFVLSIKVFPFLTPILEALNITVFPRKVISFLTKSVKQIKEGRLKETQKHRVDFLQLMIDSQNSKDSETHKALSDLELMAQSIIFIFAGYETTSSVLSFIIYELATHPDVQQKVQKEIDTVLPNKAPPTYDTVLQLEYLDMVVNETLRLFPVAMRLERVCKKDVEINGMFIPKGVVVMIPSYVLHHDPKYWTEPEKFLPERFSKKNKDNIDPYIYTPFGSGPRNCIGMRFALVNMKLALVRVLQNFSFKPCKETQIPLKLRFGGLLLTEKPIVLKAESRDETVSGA
Hypoxia-inducible factor 1-alpha (Homo sapiens), sequence (Q16665 whole entry, looked up): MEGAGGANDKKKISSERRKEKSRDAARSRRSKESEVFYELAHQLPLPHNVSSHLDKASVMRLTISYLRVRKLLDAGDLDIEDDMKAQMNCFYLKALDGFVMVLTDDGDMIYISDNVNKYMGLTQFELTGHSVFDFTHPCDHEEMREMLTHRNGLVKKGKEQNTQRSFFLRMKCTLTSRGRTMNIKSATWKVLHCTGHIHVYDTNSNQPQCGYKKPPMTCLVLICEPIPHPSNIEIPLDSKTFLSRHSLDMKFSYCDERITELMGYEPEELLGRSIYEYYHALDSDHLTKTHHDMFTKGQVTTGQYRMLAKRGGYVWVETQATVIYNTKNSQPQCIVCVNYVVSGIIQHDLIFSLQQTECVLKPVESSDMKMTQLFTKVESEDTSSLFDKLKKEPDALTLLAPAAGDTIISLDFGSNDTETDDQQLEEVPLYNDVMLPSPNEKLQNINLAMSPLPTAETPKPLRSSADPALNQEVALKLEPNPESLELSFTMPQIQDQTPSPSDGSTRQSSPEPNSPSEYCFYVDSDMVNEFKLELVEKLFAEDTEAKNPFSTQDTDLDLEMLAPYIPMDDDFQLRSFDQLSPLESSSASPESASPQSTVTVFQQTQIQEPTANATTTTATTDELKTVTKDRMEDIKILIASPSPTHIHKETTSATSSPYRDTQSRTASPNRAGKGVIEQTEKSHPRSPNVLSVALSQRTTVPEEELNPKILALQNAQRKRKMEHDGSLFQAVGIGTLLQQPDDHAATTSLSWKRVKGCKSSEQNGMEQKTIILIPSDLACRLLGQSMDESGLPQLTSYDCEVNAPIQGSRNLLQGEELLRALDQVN

CCC(=C(c1ccc(O)cc1)c1ccc(OCCN(C)C)cc1)c1ccccc1
active: [1] 72.8 µM | [3] 76.5 µM | [5] 3.5 µM | [11] 93 µM | [14] 69.4 µM | [15] 83.8 µM | [16] 91.7 µM | [18] 93.4 µM | [19] 67.9 µM
inactive: [2] | [4] | [6] | [7] | [8] | [9] | [10] | [12] | [13] | [17]

CCCOc1sc(C(=O)N2CCC(c3cc(CN)ccc3F)CC2)c(C)c1Br
inactive: [1] | [3] | [4] | [5] | [20] | [6] | [7] | [8] | [9] | [10] | [11] | [12] | [13] | [14] | [15] | [16] | [17] | [18] | [19]

CCOC(=O)CC(O)(CC(=O)OCC)C(=O)OCC
inactive: [1] | [2] | [3] | [4] | [5] | [20] | [6] | [7] | [8] | [9] | [10] | [11] | [12] | [13] | [14] | [15] | [16] | [17] | [18] | [19]

CC1=C(/C=C/C(C)=C/C=C/C(C)=C/C(=O)O)C(C)(C)CCC1
active: [2] 28 µM | [4] 0.495 µM | [6] 13.6 µM | [7] 10.2 µM | [8] 29.6 µM | [9] 5.61 µM | [12] 25.8 µM | [16] 23.9 µM | [18] 31.8 µM
inactive: [1] | [3] | [10] | [11] | [13] | [17]

C[C@@H]1C[C@H]2[C@@H]3CCC4=CC(=O)C=C[C@]4(C)[C@@]3(F)[C@@H](O)C[C@]2(C)[C@@]1(O)C(=O)COP(=O)(O)O
inactive: [1] | [3] | [4] | [5] | [20] | [6] | [7] | [8] | [9] | [10] | [11] | [12] | [13] | [14] | [15] | [16] | [17] | [18] | [19]

O=c1c(-c2ccc(O)cc2)coc2cc(O)ccc12
inactive: [1] | [2] | [3] | [4] | [5] | [6] | [7] | [8] | [9] | [10] | [11] | [12] | [13] | [14] | [16] | [17] | [18] | [19]

CCCCCCCCCCCCN1CCCC1=O
inactive: [1] | [3] | [4] | [5] | [6] | [7] | [8] | [9] | [10] | [11] | [12] | [13] | [14] | [15] | [16] | [17] | [18] | [19]

c1ccc2c(c1)Cc1ccccc1-2
inactive: [1] | [3] | [4] | [5] | [6] | [7] | [8] | [9] | [10] | [11] | [12] | [13] | [14] | [15] | [16] | [17] | [18] | [19]

Cc1cc(C)c(O)c(C)c1
inactive: [1] | [3] | [4] | [6] | [7] | [8] | [9] | [10] | [11] | [12] | [13] | [14] | [15] | [16] | [17] | [18] | [19]
active: [5] 7.49 µM

CCCCCCCC(=O)O
active: [19] 0.405 µM
inactive: [1] | [3] | [4] | [5] | [6] | [7] | [8] | [9] | [10] | [11] | [12] | [13] | [14] | [15] | [16] | [17] | [18]

CCCCCCCCC(=O)O
inactive: [1] | [3] | [4] | [5] | [6] | [7] | [8] | [9] | [10] | [11] | [12] | [13] | [14] | [15] | [16] | [17] | [18] | [19]

OC1CCCCC1
inactive: [1] | [3] | [4] | [5] | [20] | [6] | [7] | [8] | [9] | [10] | [11] | [12] | [13] | [14] | [15] | [16] | [17] | [18] | [19]

c1ccc2c(c1)ccc1ccccc12
active: [5] 5.99 µM
inactive: [1] | [3] | [4] | [20] | [6] | [7] | [8] | [9] | [10] | [11] | [12] | [13] | [14] | [15] | [16] | [17] | [18] | [19]
